Inconclusive results are not listed. Active and inactive are the calls of the source. Unless noted, calls follow the shape of the full dose curve.
Tests used:
[1] = Nuclear factor erythroid 2-related factor 2/antioxidant responsive element (Nrf2/ARE) small molecule agonists: qHTS cell viability counter screen in human keratinocytes (AID 1919968; active = well fitted curve in the direction sought with a large enough effect in the repeat runs; an effect the other way counts as inactive or inconclusive; also: nearly all actives have a fitted effect of over 55% in size)
Procedure, shortened: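 Seed 1,500 KeratinoSens cells per well, then incubate 5 h at 37 C/5% CO2. Add compounds in DMSO and incubate 23 h. Add CellTiter-Fluor, wait 1 h and read fluorescence.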

[2] = Nuclear factor erythroid 2-related factor 2/antioxidant responsive element (Nrf2/ARE) small molecule agonists: luciferase reporter gene qHTS assay in human keratinocytes (AID 1919969); also: nearly all actives have a fitted effect of over 35% in size; also: potency is read from the fitted curve at half-maximal effect
[3] = target: Gonadotropin-releasing hormone receptor (Homo sapiens) (UniProt P30968); experiment: Human gonadotropin-releasing hormone receptor (GnRHR) small molecule agonists, calcium flux assay in GnRHR-HEK293 cells (AID 1920063); also: nearly all actives have a fitted effect of over 35% in size
Procedure, shortened: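 Cells: HEK293 stably expressing human GnRHR. Steps: overnight (18 h) culture, 1 h calcium dye loading at 37 C, compound addition, kinetic fluorescence read at 480/540 nm. Each compound tested at 15 concentrations in triplicate.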

[4] = target: KiSS-1 receptor (Homo sapiens) (UniProt Q969F8); experiment: Human kisspeptin (KISS1R) small molecule agonists, calcium flux assay in KISS1R-HEK293 cells (AID 1920064; active = well fitted curve in the direction sought with a large enough effect in the repeat runs; an effect the other way counts as inactive or inconclusive)
Procedure, shortened: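 Cells plated and incubated 18 h; dye added, 1 h at 37 C; compounds in DMSO pinned in; signal read at 480/540 nm every second for 3 min. Each compound tested at 15 concentrations in triplicate.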

[5] = G protein-coupled receptor (GPCR) small molecule agonists, calcium flux assay: HEK293 wild type cell line counter screen (AID 1920065)
Procedure, shortened: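 Counter-screen of the Tox21 10K library for non-specific calcium release: dye-loaded cells received compounds in DMSO and were monitored by kinetic fluorescence (480/540 nm, 3 min). Fifteen concentrations, run in triplicate.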

[6] = p53 small molecule agonists, cell-based qHTS assay with human liver microsomes (AID 1963577)
Procedure, shortened: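 Fluorescence of the beta-lactamase reporter in p53RE-bla cells, detected with LiveBLAzer substrate (2 h, room temperature, dark), served as the read-out after 16 h compound exposure at 37 C with human liver microsomes and NADPH, each 0.5 mg/mL final.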

[7] = p53 small molecule agonists, cell-based qHTS assay with rat liver microsomes (AID 1963578)
Procedure, shortened: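 Cells carrying a p53 response element–beta-lactamase reporter were plated and rested 5 h, then dosed with compound in DMSO plus rat liver microsomes and NADPH, each at 0.5 mg/mL final. After 16 h at 37 C, LiveBLAzer substrate was added for 2 h.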

[8] = p53 small molecule agonists, cell-based qHTS assay with human liver microsomes: qHTS cell viability counter screen (AID 1963579); also: nearly all actives have a fitted effect of over 45% in size
Procedure, shortened: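 Cytotoxicity counter screen: p53RE-bla, 4,000 cells/well; 5 h settle, 37 C/5% CO2; cpd + HLM 0.5 mg/mL + NADPH 0.5 mg/mL (final); 16 h, 37 C; CellTiter-Glo, 30 min RT, luminescence.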

[9] = p53 small molecule agonists, cell-based qHTS assay with rat liver microsomes: qHTS cell viability counter screen (AID 1963580); also: nearly all actives have a fitted effect of over 45% in size
Procedure, shortened: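 Intracellular ATP, by CellTiter-Glo luminescence, defines viability. HCT-116 p53RE-bla cells, 4,000 per well, were compound-treated in the presence of rat liver microsomes and NADPH for 16 h at 37 C.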

[10] = p53 small molecule agonists, cell-based qHTS assay: qHTS cell viability counter screen (AID 1963581); also: nearly all actives have a fitted effect of over 45% in size
Procedure, shortened: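 Cells: HCT-116 with p53 response element-driven beta-lactamase. Treatment: 16 h, 37 C, compounds in DMSO. Read: CellTiter-Glo luminescence after 30 min RT.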

[11] = p53 small molecule agonists, cell-based qHTS assay (AID 1963582; active = well fitted activation curve with a large enough effect in the signal ratio in the repeat runs, not every such curve was filed as active; the % refers to the signal ratio)
Procedure, shortened: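 Quantitative HTS in p53RE-bla cells: after a 5 h settling period, compounds delivered in DMSO were left on cells for 16 h at 37 C, and reporter induction was measured as fluorescence following 2 h substrate loading.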

[12] = target: 5-hydroxytryptamine receptor 2A (Homo sapiens) (UniProt P28223); experiment: 5-hydroxytryptamine receptor 2A (HTR2A) small molecule antagonists, cell-based qHTS assay (AID 1963586); also: nearly all actives have a fitted effect of over 45% in size
Procedure, shortened: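 Antagonist-mode intracellular calcium assay: DOI (4 nM) added after 5 min compound pre-incubation at room temperature to dye-loaded HTR2A-CHO cells. Fluorescence followed for 3 min, sampled every second.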

[13] = target: 5-hydroxytryptamine receptor 2A (Homo sapiens) (UniProt P28223); experiment: 5-hydroxytryptamine receptor 2A (HTR2A) small molecule agonists, cell-based qHTS assay (AID 1963587); also: nearly all actives have a fitted effect of over 30% in size
Procedure, shortened: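 Kinetic calcium-flux fluorescence (2 min, 1 sec intervals) after compound addition in agonist mode. HTR2A-CHO cells were cultured 18 h, then dye-loaded 1 h at 37 C.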

[14] = target: Muscarinic acetylcholine receptor M1 (Homo sapiens) (UniProt P11229); experiment: Cholinergic receptor muscarinic 1 (CHRM1) small molecule antagonists, cell-based qHTS assay (AID 1963588); also: nearly all actives have a fitted effect of over 40% in size; also: potency is read from the fitted curve at half-maximal effect
Procedure, shortened: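 CHRM1-CHO calcium-flux assay, antagonist mode. Cells were seeded 18 h, dye-loaded 1 h at 37 C and given compound for 5 min at RT, then acetylcholine was added at 50nM. FDSS fluorescence was read 3 min; 15 concentrations, three runs.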

[15] = target: Muscarinic acetylcholine receptor M1 (Homo sapiens) (UniProt P11229); experiment: Cholinergic receptor muscarinic 1 (CHRM1) small molecule agonists, cell-based qHTS assay (AID 1963589); also: nearly all actives have a fitted effect of over 35% in size
Procedure, shortened: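 Agonist-mode qHTS in CHO cells stably carrying human muscarinic M1. Intracellular calcium is tracked by fluorescence every second after compound transfer; each compound runs at 15 concentrations in three independent runs.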

[16] = cAMP Responsive Elements (CRE) small molecule agonists, cell-based qHTS assay (AID 1963590)
Procedure, shortened: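 Agonist mode qHTS in CRE-bla HEK 293T cells: compounds dosed from DMSO for 3 h at 37 C/5% CO2, followed by LiveBLAzer B/G FRET substrate for 2 h at room temperature.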

[17] = target: Beta-2 adrenergic receptor (Homo sapiens) (UniProt P07550); experiment: Adrenergic beta2 receptor (ADRB2) small molecule antagonists, cell-based qHTS assay (AID 1963592); also: nearly all actives have a fitted effect of over 50% in size; also: potency is read from the fitted curve at half-maximal effect
Procedure, shortened: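 Cells (CHO, stable ADRB2 overexpression) incubated 18-20hr at 37C; compounds added from DMSO; agonist mix (1nM isoproterenol, 100uM IBMX, 25uM Ro-20-1724) added; 0.5hr RT; d2-cAMP and anti-cAMP-cryptate added; 1hr RT; 665/615 nm read.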

[18] = cAMP Responsive Elements (CRE) small molecule antagonists, cell-based qHTS assay (AID 1963591; active = well fitted inhibition curve with a large enough effect in the signal ratio in the repeat runs, not every such curve was filed as active; the % refers to the signal ratio)
Procedure, shortened: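 Antagonist mode: test compounds are co-incubated with the adenylyl cyclase activator NKH477 (0.25 uM final) on CRE-bla HEK293T cells for 3 h at 37 °C, followed by LiveBLAzer substrate loading.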

[19] = target: D(2) dopamine receptor (Homo sapiens) (UniProt P14416); experiment: Dopamine D2 receptor (DRD2) small molecule agonists, cell-based qHTS assay (AID 1963594); also: nearly all actives have a fitted effect of over 35% in size
Procedure, shortened: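 cAMP accumulation in DRD2-HEK293 cells measured by HTRF after 1 h detection; compounds added 10 min before NKH477 (200nM […]) forskolin-analogue stimulation, 30 min at room temperature, with Ro20-1724 present at 0.1 mM final.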

[20] = target: D(2) dopamine receptor (Homo sapiens) (UniProt P14416); experiment: Dopamine D2 receptor (DRD2) small molecule antagonists, cell-based qHTS assay (AID 1963595; active = well fitted inhibition curve with a large enough effect in the signal ratio in the repeat runs, with a control signal flat; the % refers to the signal ratio)
Procedure, shortened: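 Antagonism was scored as restored cAMP in HEK293-DRD2 cells. These cells were stimulated with 200 nM NKH477 and 12 nM quinpirole for 30 min at room temperature, in the presence of 0.1 mM Ro20-1724.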

Measured: Potency

Chain of 5-hydroxytryptamine receptor 2A (Homo sapiens) (P28223 whole entry, looked up): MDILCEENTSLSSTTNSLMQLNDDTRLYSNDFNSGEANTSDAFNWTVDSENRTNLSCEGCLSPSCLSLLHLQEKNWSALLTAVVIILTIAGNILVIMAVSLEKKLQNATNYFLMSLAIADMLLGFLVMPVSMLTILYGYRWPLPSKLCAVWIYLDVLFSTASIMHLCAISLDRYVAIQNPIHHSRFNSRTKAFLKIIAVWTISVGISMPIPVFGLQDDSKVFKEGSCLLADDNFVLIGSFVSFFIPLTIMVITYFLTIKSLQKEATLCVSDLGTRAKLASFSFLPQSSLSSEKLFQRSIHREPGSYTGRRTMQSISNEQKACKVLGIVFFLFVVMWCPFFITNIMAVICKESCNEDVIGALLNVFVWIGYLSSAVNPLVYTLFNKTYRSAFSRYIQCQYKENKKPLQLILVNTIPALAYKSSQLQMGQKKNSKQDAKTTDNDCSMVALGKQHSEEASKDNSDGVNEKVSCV
Chain of Beta-2 adrenergic receptor (Homo sapiens) (P07550 whole entry, looked up): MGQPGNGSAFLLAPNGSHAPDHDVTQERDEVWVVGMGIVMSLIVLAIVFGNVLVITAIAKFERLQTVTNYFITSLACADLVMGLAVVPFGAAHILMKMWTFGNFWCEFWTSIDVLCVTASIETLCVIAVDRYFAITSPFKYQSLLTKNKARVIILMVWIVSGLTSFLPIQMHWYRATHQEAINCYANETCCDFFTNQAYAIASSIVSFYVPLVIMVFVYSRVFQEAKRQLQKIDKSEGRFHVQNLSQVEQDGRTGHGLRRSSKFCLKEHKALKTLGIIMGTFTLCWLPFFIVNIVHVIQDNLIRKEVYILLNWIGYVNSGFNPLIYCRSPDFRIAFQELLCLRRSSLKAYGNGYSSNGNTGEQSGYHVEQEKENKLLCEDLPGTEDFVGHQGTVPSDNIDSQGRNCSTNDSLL
Chain of Gonadotropin-releasing hormone receptor (Homo sapiens) (P30968 whole entry, looked up): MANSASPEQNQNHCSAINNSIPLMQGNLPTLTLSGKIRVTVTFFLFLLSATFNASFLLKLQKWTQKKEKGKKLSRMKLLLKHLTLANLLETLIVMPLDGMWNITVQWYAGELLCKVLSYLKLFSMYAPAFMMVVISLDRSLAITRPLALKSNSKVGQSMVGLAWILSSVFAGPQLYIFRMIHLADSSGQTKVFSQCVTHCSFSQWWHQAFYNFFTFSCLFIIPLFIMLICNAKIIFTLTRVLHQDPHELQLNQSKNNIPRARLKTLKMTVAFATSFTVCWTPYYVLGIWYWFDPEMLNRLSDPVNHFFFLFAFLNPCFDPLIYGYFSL
Chain of KiSS-1 receptor (Homo sapiens) (Q969F8 whole entry, looked up): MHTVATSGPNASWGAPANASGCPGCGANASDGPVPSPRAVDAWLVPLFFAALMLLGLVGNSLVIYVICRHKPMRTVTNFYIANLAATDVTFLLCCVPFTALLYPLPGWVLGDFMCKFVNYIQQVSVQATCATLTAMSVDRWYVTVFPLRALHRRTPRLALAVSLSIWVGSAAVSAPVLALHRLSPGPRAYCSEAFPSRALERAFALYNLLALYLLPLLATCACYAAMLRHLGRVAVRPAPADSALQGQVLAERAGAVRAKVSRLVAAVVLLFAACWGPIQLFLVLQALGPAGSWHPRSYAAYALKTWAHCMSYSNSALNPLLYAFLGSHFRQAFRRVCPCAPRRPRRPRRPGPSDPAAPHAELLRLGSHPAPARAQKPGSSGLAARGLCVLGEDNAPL
Chain of Muscarinic acetylcholine receptor M1 (Homo sapiens) (P11229 whole entry, looked up): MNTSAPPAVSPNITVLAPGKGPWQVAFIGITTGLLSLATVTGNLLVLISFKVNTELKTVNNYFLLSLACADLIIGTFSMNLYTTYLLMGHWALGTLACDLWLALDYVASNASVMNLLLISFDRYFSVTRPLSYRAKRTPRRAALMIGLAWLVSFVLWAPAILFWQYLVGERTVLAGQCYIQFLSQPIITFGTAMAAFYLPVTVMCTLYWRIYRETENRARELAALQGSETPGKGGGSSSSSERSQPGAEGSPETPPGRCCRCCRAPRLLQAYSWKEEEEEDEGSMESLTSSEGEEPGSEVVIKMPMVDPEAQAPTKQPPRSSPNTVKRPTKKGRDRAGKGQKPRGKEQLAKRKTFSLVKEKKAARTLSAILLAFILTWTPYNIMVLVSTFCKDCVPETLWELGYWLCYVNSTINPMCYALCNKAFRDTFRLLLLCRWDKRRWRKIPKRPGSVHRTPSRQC
Chain of D(2) dopamine receptor (Homo sapiens) (P14416 whole entry, looked up): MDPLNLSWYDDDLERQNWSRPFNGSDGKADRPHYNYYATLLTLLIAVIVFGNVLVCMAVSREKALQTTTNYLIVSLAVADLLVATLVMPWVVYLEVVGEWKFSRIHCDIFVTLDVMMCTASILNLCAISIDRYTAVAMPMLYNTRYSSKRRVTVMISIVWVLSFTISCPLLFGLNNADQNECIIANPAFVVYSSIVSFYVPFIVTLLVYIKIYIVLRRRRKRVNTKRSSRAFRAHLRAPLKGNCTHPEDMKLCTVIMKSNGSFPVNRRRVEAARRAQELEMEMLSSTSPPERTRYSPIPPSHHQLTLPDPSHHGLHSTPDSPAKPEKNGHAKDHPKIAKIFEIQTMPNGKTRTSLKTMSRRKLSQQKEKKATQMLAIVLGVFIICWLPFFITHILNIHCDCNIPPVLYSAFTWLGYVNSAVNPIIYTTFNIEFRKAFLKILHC

COc1cccc(O)c1O
active: [2] 28.4 µM
inactive: [1] | [3] | [4] | [5] | [6] | [7] | [8] | [9] | [10] | [11] | [12] | [13] | [14] | [15] | [16] | [17]

Nc1ccc(Cl)cc1[N+](=O)[O-]
inactive: [1] | [2] | [3] | [4] | [5] | [6] | [7] | [8] | [9] | [10] | [11] | [12] | [13] | [14] | [15] | [16] | [18] | [19] | [20]

C=C(C)C(=O)OCC(O)CO (stereo not given)
inactive: [1] | [2] | [3] | [4] | [5] | [6] | [7] | [8] | [9] | [10] | [11] | [12] | [13] | [14] | [15] | [16] | [17] | [19] | [20]

NC(CO)C(=O)NNCc1ccc(O)c(O)c1O (stereo not given)
inactive: [1] | [2] | [3] | [4] | [5] | [6] | [7] | [8] | [9] | [10] | [11] | [12] | [13] | [14] | [15] | [16] | [18] | [20]

COc1cc2c(cc1OC)C(=O)C(CC1CCN(Cc3ccccc3)CC1)C2 (stereo not given)
active: [17] 18.8 µM
inactive: [1] | [2] | [3] | [4] | [5] | [6] | [7] | [8] | [9] | [10] | [11] | [12] | [13] | [14] | [15] | [16] | [19]

CC1(C)OC[C@@H](COC(=O)CCc2ccc(OC[C@@H](O)CNCCNC(=O)N3CCOCC3)cc2)O1
inactive: [1] | [2] | [3] | [4] | [5] | [6] | [7] | [8] | [9] | [10] | [11] | [12] | [13] | [14] | [15] | [16] | [18] | [19] | [20]

CC/C=C\CC/C=C/C(OCC)OCC
active: [2] 61.1 µM
inactive: [1] | [3] | [4] | [5] | [6] | [7] | [8] | [9] | [10] | [11] | [12] | [13] | [14] | [15] | [16] | [17] | [19] | [20]

O=C1CCCc2c(O)cccc21
active: [14] 0.163 µM
inactive: [1] | [2] | [3] | [4] | [5] | [6] | [7] | [8] | [9] | [10] | [11] | [12] | [13] | [15] | [16] | [18] | [19] | [20]

C[Si]1(C)N[Si](C)(C)N[Si](C)(C)N1
inactive: [1] | [2] | [3] | [4] | [5] | [6] | [7] | [8] | [9] | [10] | [11] | [12] | [13] | [14] | [15] | [16] | [17] | [19] | [20]

CCCCC/C=C/CC(=O)OC
inactive: [1] | [2] | [3] | [4] | [5] | [6] | [7] | [8] | [9] | [10] | [11] | [12] | [13] | [14] | [15] | [16] | [17]

CC(C)=CC1CC(C)CCO1 (stereo not given)
inactive: [1] | [2] | [3] | [4] | [5] | [6] | [7] | [8] | [9] | [10] | [11] | [12] | [13] | [14] | [15] | [16] | [18] | [19] | [20]

c1ccc(CNc2ncnc3nc[nH]c23)cc1
inactive: [1] | [2] | [3] | [4] | [5] | [6] | [7] | [8] | [9] | [10] | [11] | [12] | [13] | [14] | [15] | [16] | [19] | [20]

Cn1c(=O)c2c(ncn2CC(=O)O)n(C)c1=O
inactive: [1] | [2] | [3] | [4] | [5] | [6] | [7] | [8] | [9] | [10] | [11] | [12] | [13] | [14] | [15] | [16] | [17] | [19] | [20]

C=C(C)c1cccc(C(C)(C)N=C=O)c1
inactive: [1] | [2] | [3] | [4] | [5] | [6] | [7] | [8] | [9] | [10] | [11] | [12] | [13] | [14] | [15] | [16] | [18] | [20]

S=c1[nH][nH]c(=S)s1
inactive: [1] | [2] | [3] | [4] | [5] | [6] | [7] | [8] | [9] | [10] | [11] | [12] | [13] | [14] | [15] | [16] | [17] | [19] | [20]

CCCCN(CCCC)C(C(N)=O)c1ccc(OC)cc1 (stereo not given)
inactive: [1] | [2] | [3] | [4] | [5] | [6] | [7] | [8] | [9] | [10] | [11] | [12] | [13] | [14] | [15] | [16] | [17] | [19]
